Compounds without any hit were thinned out: in the full panel of roughly 79,000, 15% have a hit. Rule as the data show it: active = growth inhibition above about 70%; inactive = the rest.
How the values were obtained:
[1] = NCI Yeast Anticancer Drug Screen. Data for the rad52 strain (AID 147);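 also: 0% = growth of vehicle-treated control cultures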; conditions: S. cerevisiae rad52 mutant growth inhibition, hits give high values
How it was run: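 Measured: yeast growth inhibition. System: strain with a defined DNA damage repair alteration. Reference: vehicle-treated control cultures.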

[2] = NCI Yeast Anticancer Drug Screen. Data for the rad50EPP+ strain (AID 151);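 also: 0% = growth of vehicle-treated control cultures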; conditions: S. cerevisiae rad50 mutant strain, hits give high values
How it was run: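 One strain with a rad50 alteration (rad50EPP+) was compound-treated, its growth then compared to that of vehicle controls.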

[3] = NCI Yeast Anticancer Drug Screen. Data for the mgt1 strain (AID 153); conditions: S. cerevisiae mgt1 mutant growth inhibition, hits give high values
How it was run: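 After exposure of the mgt1 yeast mutant to compound, growth was measured and reported as inhibition compared with vehicle controls.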

[4] = NCI Yeast Anticancer Drug Screen. Data for the rad50 strain (AID 155);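 also: 0% = growth of vehicle-only cultures of the same strain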; conditions: S. cerevisiae rad50 strain growth inhibition, hits give high values
How it was run: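 Compounds were tested on a yeast strain with an engineered DNA damage repair alteration; the reported value is growth inhibition normalised to vehicle treatment.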

[5] = NCI Yeast Anticancer Drug Screen. Data for the mec2-1 strain (AID 157); conditions: S. cerevisiae mec2-1 strain, hits give high values
How it was run: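 Test agents were screened against the mec2-1 yeast strain, with defined DNA repair or cell cycle alteration. Growth was scored as inhibition against vehicle-only controls.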

[6] = NCI Yeast Anticancer Drug Screen. Data for the rad14 strain (AID 159);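 also: 0% = growth of vehicle-treated control cultures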; conditions: S. cerevisiae rad14 strain growth inhibition, hits give high values
How it was run: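 Compound-treated yeast with a defined DNA-repair lesion; growth inhibition normalised to vehicle-treated cultures.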

[7] = NCI Yeast Anticancer Drug Screen. Data for the sgs1 mgt1 strain (AID 161);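 also: 0% = growth of cultures given vehicle only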; conditions: S. cerevisiae sgs1 mgt1 strain, hits give high values
How it was run: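 Genetically altered yeast, compound exposure, growth inhibition relative to vehicle.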

[8] = NCI Yeast Anticancer Drug Screen. Data for the CLN2oe strain (AID 163);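 also: 0% = growth of vehicle-only control cultures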; conditions: S. cerevisiae CLN2oe strain, hits give high values
How it was run: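 Here, growth inhibition in a cell-cycle-altered yeast strain after compound exposure was quantified against vehicle control growth.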

[9] = NCI Yeast Anticancer Drug Screen. Data for the cln2 rad14 strain (AID 165);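 also: 0% = growth equal to vehicle treated cultures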; conditions: S. cerevisiae cln2 rad14 strain, hits give high values
How it was run: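 Growth of compound-exposed yeast (cln2 rad14 genotype) measured and expressed as inhibition relative to vehicle.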

[10] = NCI Yeast Anticancer Drug Screen. Data for the bub3 strain (AID 167); conditions: S. cerevisiae bub3 mutant strain, hits give high values
How it was run: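 Growth of a checkpoint-deficient yeast mutant is measured after compound exposure. Values represent inhibition relative to vehicle.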

[11] = NCI Yeast Anticancer Drug Screen. Data for the wt2 strain (AID 169);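 also: 0% = growth of vehicle-treated yeast cultures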; conditions: S. cerevisiae wt2 strain growth inhibition, hits give high values
How it was run: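 Genetically defined yeast strains from a DNA-repair/cell-cycle panel were used. Compound-exposed yeast growth was measured, and the inhibition was calculated relative to vehicle treatment.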

[12] = NCI Yeast Anticancer Drug Screen. Data for the mlh1 strain (AID 171);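 also: 0% = growth of vehicle-treated control cultures of the same strain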; conditions: S. cerevisiae mlh1 strain growth inhibition, hits give high values
How it was run: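 Here the genetically defined yeast mutant is grown with each compound, and the extent to which its growth falls below that of vehicle-exposed cells is reported.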

[13] = NCI Yeast Anticancer Drug Screen. Data for the sgs1 strain (AID 173);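 also: 0% = growth of vehicle-only control cultures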; conditions: S. cerevisiae sgs1 mutant, hits give high values
How it was run: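 Relative growth inhibition, referenced to vehicle, was determined in a yeast strain with a defined alteration affecting DNA damage repair or cell cycle control after compound exposure.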

[14] = NCI Yeast Anticancer Drug Screen. Data for the mlh1 rad18 strain (AID 175); conditions: S. cerevisiae mlh1 rad18 strain growth inhibition, hits give high values
How it was run: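 In this whole-cell yeast screen, a strain with altered DNA damage repair is challenged with compound, and its growth is measured against matched vehicle-treated controls.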

[15] = NCI Yeast Anticancer Drug Screen. Data for the rad18 strain (AID 177); conditions: S. cerevisiae rad18 mutant growth inhibition, hits give high values
How it was run: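 Screen uses a yeast strain with a defined lesion in DNA damage repair; compound effect is read as loss of growth compared to untreated vehicle cultures.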

[16] = at 5.0 µM (retest, dose inferred, filed as 0.5)
[17] = at 50.0 µM (retest, dose inferred, filed as 5.0)

Measured: growth inhibition

Cc1nc(Nc2ccccc2[N+](=O)[O-])sc1C(=O)CC(=O)C(=O)Nc1c(C(C)C)cccc1C(C)C
inactive: [1]; at 1.2 µM -2% | [1]; at 3.7 µM -2% | [1]; at 11.0 µM -1% | [1]; at 33.0 µM -5% | [1]; at 100.0 µM 1% | [2]; at 1.2 µM 5% | [2]; at 3.7 µM 17% | [2]; at 11.0 µM 37% | [2]; at 33.0 µM 50% | [2]; at 100.0 µM 59% | [3]; at 1.2 µM -1% | [3]; at 3.7 µM 0% | [3]; at 11.0 µM 0% | [3]; at 33.0 µM -11% | [3]; at 100.0 µM -1% | [4]; at 1.2 µM -5% | [4]; at 3.7 µM -16% | [4]; [16] 10% | [4]; at 11.0 µM -17% | [4]; at 33.0 µM 2% | [4]; [17] 1% | [4]; at 50.0 µM -1.6% | [4]; at 100.0 µM 3% | [5]; at 1.2 µM 2% | [5]; at 3.7 µM 4% | [5]; [16] 3% | [5]; at 11.0 µM 3% | [5]; at 33.0 µM 6% | [5]; [17] 8% | [5]; at 50.0 µM 17.9% | [5]; at 100.0 µM 6% | [6]; at 1.2 µM 0% | [6]; at 3.7 µM -2% | [6]; at 11.0 µM 1% | [6]; at 33.0 µM 0% | [6]; at 100.0 µM 3% | [7]; [16] 7% | [7]; [17] 11% | [7]; at 50.0 µM 34% | [8]; at 1.2 µM 3% | [8]; at 3.7 µM 1% | [8]; at 11.0 µM 4% | [8]; at 33.0 µM 11% | [8]; at 100.0 µM 12% | [9]; [16] 35% | [9]; [17] 12% | [9]; at 50.0 µM 47.1% | [10]; at 1.2 µM 3% | [10]; at 3.7 µM 5% | [10]; [16] -3% | [10]; at 11.0 µM 7% | [10]; at 33.0 µM 12% | [10]; [17] 33% | [10]; at 50.0 µM 41.2% | [10]; at 100.0 µM 12% | [11]; at 1.2 µM -1% | [11]; at 3.7 µM 0% | [11]; at 11.0 µM 0% | [11]; at 33.0 µM 2% | [11]; at 100.0 µM 0% | [12]; at 1.2 µM 2% | [12]; at 3.7 µM 3% | [12]; at 11.0 µM 5% | [12]; at 33.0 µM 5% | [12]; at 100.0 µM 5% | [13]; at 1.2 µM 2% | [13]; at 3.7 µM 4% | [13]; at 11.0 µM 2% | [13]; at 33.0 µM 7% | [13]; at 100.0 µM 6% | [14]; [16] 4% | [14]; [17] 14% | [14]; at 50.0 µM -5.1% | [15]; at 1.2 µM -3% | [15]; at 3.7 µM 1% | [15]; at 11.0 µM 1% | [15]; at 33.0 µM 0% | [15]; at 100.0 µM -3%

From PubChem BioAssay (NCI)
